What all share (test): NCI-60 one-dose screen, 48 h (100 = growth as untreated, 0 = no growth, -100 = all killed)
One experiment concerns NCI-H23 lung. Conditions: 10 µM unless noted.
Another experiment concerns NCI-H226 lung. The conditions noted are these: 10 µM unless noted.
For a further experiment, the system named is NCI-H322M lung. Conditions: 10 µM unless noted.
The test system of the next experiment is HOP-62 NSCLC. Conditions: 10 µM unless noted.
A further experiment has as its system NCI-H460 lung. Conditions: 10 µM unless noted.
Another experiment relates to NCI-H522 lung. The conditions noted are these: 10 µM unless noted.
The next experiment deals with A549/ATCC NSCLC. The conditions noted are these: 10 µM unless noted.
In the next experiment the test system is 786-0 renal. Conditions: 10 µM unless noted.
In a further experiment the test system is COLO 205 colon. Conditions: 10 µM unless noted.
For a further experiment, the system named is DU-145 prostate. The conditions noted are these: 10 µM unless noted.
A further experiment has as its system K-562 leukemia. Conditions: 10 µM unless noted.
Another experiment deals with MALME-3M melanoma. Conditions: 10 µM unless noted.
A further experiment relates to MDA-MB-231 breast. The conditions noted are these: 10 µM unless noted.
A further experiment deals with RXF 393 renal. Conditions: 10 µM unless noted.
The subject of the next experiment is SF-268 CNS. Conditions: 10 µM unless noted.
The test system of the next experiment is SF-295 CNS. Conditions: 10 µM unless noted.
Another experiment has as its system SF-539 CNS. Conditions: 10 µM unless noted.
A further experiment relates to UACC-257 melanoma. The conditions noted are these: 10 µM.
The test system of the next experiment is M14 melanoma. The conditions noted are these: 10 µM unless noted.

Compounds without any hit were thinned out: in the full panel of roughly 83,000, 20% have a hit.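 Treatment: one concentration, 48 hours, 96-well format. Scoring: percent growth, with anything below 10 considered active.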 Values without a mark were called inactive. Active and inactive are the calls of the source.

This note sets out measurements from PubChem BioAssay (NCI).

In the case of `Cc1ccc(NC(=O)c2ccc(CN3CCN(C)CC3)c(C(F)(F)F)c2)cc1Oc1ccc(-c2[nH]nc3ncnc(N)c23)cc1`, the growth in the experiment with NCI-H23 lung was 90.1%; in the experiment on NCI-H226 lung, 78.4%; in the experiment on NCI-H322M lung, 96.2%; with HOP-62 NSCLC, 99.4%; in the experiment on NCI-H460 lung it was 93.5%; in the experiment with NCI-H522 lung, 84.9%. The growth in the experiment on A549/ATCC NSCLC is 78.6%; in the experiment on 786-0 renal, 70.9%; in the experiment with COLO 205 colon, 52.5%; in the experiment with DU-145 prostate it was 95.3%; in the experiment on K-562 leukemia, 2.49% (active); in the experiment with MALME-3M melanoma it was -12% (active). The growth in the experiment with MDA-MB-231 breast was 67.5%; in the experiment with RXF 393 renal it was 42.3%; in the experiment on SF-268 CNS, 88%; with SF-295 CNS it was 82.8%; with SF-539 CNS, 60.2%; in the experiment on UACC-257 melanoma it was 58.5%.
Take `Oc1ccc(CSc2nnc(-c3ccc(Oc4ccccc4)cc3)o2)c2cccnc12`: the growth in the experiment on NCI-H23 lung was 31.3%; in the experiment with NCI-H226 lung, 71.8%; in the experiment on NCI-H322M lung it was 36.7%; in the experiment with HOP-62 NSCLC, 9.54% (active); in the experiment on NCI-H460 lung, 3.07% (active); in the experiment with NCI-H522 lung, 40.1%. Moreover, the growth in the experiment on A549/ATCC NSCLC is 9.22% (active); in the experiment with 786-0 renal it was -11.5% (active); in the experiment on COLO 205 colon, 78.2%; in the experiment on DU-145 prostate, 45.6%; with K-562 leukemia it was 9.13% (active); in the experiment on MALME-3M melanoma, 70.8%. The growth in the experiment with MDA-MB-231 breast is 45.5%; in the experiment on RXF 393 renal, 60.6%; with SF-268 CNS, 28.8%; in the experiment with SF-295 CNS it was 1.44% (active); in the experiment on SF-539 CNS, 31.6%; in the experiment with UACC-257 melanoma it was 45.1%.
Turning to `CCn1c2ccc(/C=N/OCCCN(C)C)cc2c2cc(/C=N/OCCCN(C)C)ccc21`, the growth in the experiment with NCI-H23 lung is -5.99% (active); in the experiment on NCI-H226 lung, 79.7%; in the experiment with NCI-H322M lung it was -11.6% (active); in the experiment with HOP-62 NSCLC, 62.5%; in the experiment with NCI-H460 lung, -3.59% (active); in the experiment on NCI-H522 lung, -60.5% (active). The growth is -67.8% (active) in the experiment with A549/ATCC NSCLC; -42.5% (active) with 786-0 renal; -55.6% (active) with COLO 205 colon; 17.1% in the experiment on DU-145 prostate; -17.5% (active) in the experiment with K-562 leukemia; -88.3% (active) in the experiment on MALME-3M melanoma. Besides, the growth was -9.87% (active) with MDA-MB-231 breast; -73.3% (active) with RXF 393 renal; 79.1% in the experiment on SF-268 CNS; -66.5% (active) with SF-295 CNS; -80.4% (active) in the experiment with SF-539 CNS; -67.1% (active) with UACC-257 melanoma. Besides, the growth with M14 melanoma was -84.4% (active).
